These results are taken from PubChem BioAssay.

SMILES strings stand for the structures. The source made the active and inactive calls.

The nature of assay [1]: optical density shifts of acrAB sulA E. coli – strain DRC41, OD650, 48 h, E. coli filamentation inducer project, primary screen (AID 1152).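 Note: E. coli MC1000 strain DRC41 lacking acrAB efflux pump and sulA.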 The note with it: higher = more signal, called active from +8 up or from −8 down.
Assay [2] can be described thus: probe aLefty1 binding on compound microarray – biochemical, small-molecule microarray, 635/667 nm fluorescence, primary screen (AID 1153).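 Note: score merges spot fluorescence with signal-to-noise ratio from the scanned slide images.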 The note with it: higher = more signal.
A short description of assay [3]: plasmodial surface anion channel blockers, osmotic lysis – cell-based, P. falciparum Indochina, OD700, 1 h, primary screen (AID 1154). As to conditions: P. falciparum Indochina infected RBC osmotic lysis, higher = more signal, called active from +8 up or from −8 down.
Assay [4] in a line: plasmodial surface anion channel blockers, osmotic lysis – cell-based, P. falciparum Indochina, OD700, 2 h, primary screen (AID 1155).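 Note: lysis reports solute entry through the parasite surface anion channel PSAC.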 As to conditions: P. falciparum Indochina infected erythrocytes, higher = more signal, called active from +8 up or from −8 down.
A short description of assay [5]: changes in parasitized red cell lysis, either direction – P. falciparum Indochina, OD700, 3 h, PSAC antagonist project, primary screen (AID 1156). As to conditions: P. falciparum-infected erythrocytes, osmotic lysis, higher = more signal, called active from +8 up or from −8 down.
The nature of assay [6]: plasmodial surface anion channel blockers, osmotic lysis – cell-based, P. falciparum Indochina, OD700, 18 h, primary screen (AID 1157). The note with it: P. falciparum Indochina infected erythrocytes, osmotic lysis OD700, 18 h; higher = more signal, called active from +8 up or from −8 down.
The nature of assay [7]: S6 kinase pathway phospho-S6 level changes – cell-based, A549, cytoblot, luminescence, serum-stimulated, primary screen (AID 1158).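 Note: serum-stimulated A549 lung adenocarcinoma cells; signal is phosphorylated S6 detected by cytoblot immunostaining with HRP secondary.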 As to conditions: 5 h, higher = more signal.
Assay [8] concerns the target NADPH oxidase 2 (Homo sapiens) (UniProt P04839). Description: compounds shifting NOX2 Amplex Red fluorescence – cell-based, HEK293-NOX2, PMA-stimulated, NOX inhibitor project, primary screen (AID 1159). Note: test concentration not given here. As to conditions: 45 min, higher = more signal, called active from +8 up or from −8 down.
The target in assay [9] is NADPH oxidase 4 (Homo sapiens) (UniProt Q9NPH5). Description: compounds shifting NOX4 Amplex Red fluorescence – cell-based, HEK293-NOX4, tetracycline-induced, NOX inhibitor project, primary screen (AID 1160). As to conditions: HEK293-NOX4, Amplex Red H2O2 fluorescence, 45 min; higher = more signal, called active from +8 up or from −8 down.
For assay [10], the target named is NADPH oxidase 5 (Homo sapiens) (UniProt Q96PH1). Description: compounds shifting NOX5 Amplex Red fluorescence – cell-based, HEK293-NOX5, NOX inhibitor project, primary screen (AID 1161). As to conditions: HEK293-NOX5, ionomycin, 45 min, higher = more signal.
NADPH oxidase 5 (Homo sapiens), sequence (Q96PH1 whole entry, looked up): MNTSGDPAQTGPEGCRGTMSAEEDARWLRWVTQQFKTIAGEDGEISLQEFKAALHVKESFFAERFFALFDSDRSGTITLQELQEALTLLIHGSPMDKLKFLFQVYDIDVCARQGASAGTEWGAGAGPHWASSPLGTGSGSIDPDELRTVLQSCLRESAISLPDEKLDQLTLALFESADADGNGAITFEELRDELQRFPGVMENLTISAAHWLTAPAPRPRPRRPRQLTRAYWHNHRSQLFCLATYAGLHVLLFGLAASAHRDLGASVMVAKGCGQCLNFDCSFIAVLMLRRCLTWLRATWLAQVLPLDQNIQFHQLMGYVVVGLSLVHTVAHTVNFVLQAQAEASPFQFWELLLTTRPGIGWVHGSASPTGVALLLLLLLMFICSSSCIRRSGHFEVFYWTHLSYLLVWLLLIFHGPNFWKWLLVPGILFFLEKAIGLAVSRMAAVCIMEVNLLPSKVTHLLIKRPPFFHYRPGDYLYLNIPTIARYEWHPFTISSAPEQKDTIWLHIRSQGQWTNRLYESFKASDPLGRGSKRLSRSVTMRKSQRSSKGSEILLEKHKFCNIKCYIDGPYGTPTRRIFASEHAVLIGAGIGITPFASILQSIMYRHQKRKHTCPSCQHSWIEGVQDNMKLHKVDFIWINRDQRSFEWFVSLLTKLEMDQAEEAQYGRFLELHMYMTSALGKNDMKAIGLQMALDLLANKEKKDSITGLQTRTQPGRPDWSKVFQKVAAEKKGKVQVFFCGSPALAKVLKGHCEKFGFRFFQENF

NADPH oxidase 2 (Homo sapiens), sequence (P04839 whole entry, looked up): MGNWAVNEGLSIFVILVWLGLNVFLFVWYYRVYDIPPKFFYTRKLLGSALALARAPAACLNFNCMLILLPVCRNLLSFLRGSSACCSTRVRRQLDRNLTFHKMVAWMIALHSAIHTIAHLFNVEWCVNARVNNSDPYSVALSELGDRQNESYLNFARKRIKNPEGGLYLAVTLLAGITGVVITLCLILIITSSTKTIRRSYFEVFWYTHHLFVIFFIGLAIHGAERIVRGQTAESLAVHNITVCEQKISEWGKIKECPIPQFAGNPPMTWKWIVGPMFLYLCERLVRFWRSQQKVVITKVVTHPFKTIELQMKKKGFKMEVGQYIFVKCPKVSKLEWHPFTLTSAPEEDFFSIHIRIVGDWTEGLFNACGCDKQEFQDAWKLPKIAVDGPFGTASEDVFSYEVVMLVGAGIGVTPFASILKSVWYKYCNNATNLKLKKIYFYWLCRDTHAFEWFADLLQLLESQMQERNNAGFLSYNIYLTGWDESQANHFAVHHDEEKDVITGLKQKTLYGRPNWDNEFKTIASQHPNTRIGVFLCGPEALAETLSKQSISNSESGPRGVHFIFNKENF
NADPH oxidase 4 (Homo sapiens), sequence (Q9NPH5 whole entry, looked up): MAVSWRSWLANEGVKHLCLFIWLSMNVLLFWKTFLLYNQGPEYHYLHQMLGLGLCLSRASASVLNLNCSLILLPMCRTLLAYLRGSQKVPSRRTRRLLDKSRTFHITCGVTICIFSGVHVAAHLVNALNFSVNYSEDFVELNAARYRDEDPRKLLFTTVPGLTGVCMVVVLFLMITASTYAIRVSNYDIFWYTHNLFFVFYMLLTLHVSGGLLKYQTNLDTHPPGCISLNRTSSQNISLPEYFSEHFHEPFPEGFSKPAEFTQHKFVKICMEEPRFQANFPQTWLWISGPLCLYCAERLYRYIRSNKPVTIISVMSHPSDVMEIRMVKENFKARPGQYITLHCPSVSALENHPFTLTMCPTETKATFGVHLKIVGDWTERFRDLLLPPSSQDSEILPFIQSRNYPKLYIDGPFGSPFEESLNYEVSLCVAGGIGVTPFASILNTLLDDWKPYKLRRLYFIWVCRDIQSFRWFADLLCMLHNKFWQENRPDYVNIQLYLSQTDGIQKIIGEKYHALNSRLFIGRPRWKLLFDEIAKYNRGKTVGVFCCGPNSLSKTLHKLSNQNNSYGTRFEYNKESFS

As to `CCCCN1CC=CC23O[C@@H]4C=CCOC(=O)[C@@H]4[C@H]2C(=O)N(CCCCCO)[C@@H]3C1=O` (stereo not given in full), the z-score in assay [1] is 0.504 (inactive); in assay [3], 1.25 (inactive); in [4] it was 0.882 (inactive); in assay [5], 1.22 (inactive); in assay [6], 0.529 (inactive); in assay [7], 0.0401. Also, the figures for the z-score in assay [8], in assay [9] and in [10] were 0.872 (inactive), 0.381 (inactive) and 1.37, respectively. Besides, the composite z-score in [2] was determined as 0.749.
For `NCCCCCNC(=O)[C@@H]1C[C@@H]2C(=O)NCC(=O)N2[C@@H]1c1ccc(O)cc1`, the z-score in assay [1] is -0.142 (inactive); in [3], 0.539 (inactive); in [4] it was 0.115 (inactive); in assay [5], -0.563 (inactive); in [6], -0.0673 (inactive); in assay [7] it was -0.47. In addition, the results for the z-score in assay [8], in assay [9] and in assay [10] were -0.354 (inactive), -0.0757 (inactive) and 0.564, respectively. Moreover, the composite z-score in assay [2] was -0.0984.
With `CC[C@@H]1C=C(C(=O)O)[C@H](c2ccco2)N1S(=O)(=O)c1ccc(C)cc1`, the z-score is -0.0046 (inactive) in [1]; 1.96 (inactive) in [3]; 1.37 (inactive) in assay [4]; -0.0701 (inactive) in [5]; 0.953 (inactive) in [6]; 0.123 in assay [7]. In addition, the figures for the z-score in assay [8], in assay [9] and in [10] were 0.152 (inactive), -0.589 (inactive) and -0.764, respectively. The same molecule yielded a composite z-score in [2] of -0.148.
As to `C=CCNC(=O)[C@@H]1[C@H]2C(=O)O[C@H](c3ccccc3)[C@H](c3ccccc3)N2[C@H](c2ccc(OCCO)cc2)[C@@]12C(=O)Nc1ccc(C#Cc3ccc(OC)cc3)cc12`, the z-score in assay [1] is 0.411 (inactive); in assay [3], 3.18 (inactive); in assay [4] it was 1.46 (inactive); in assay [5], 0.931 (inactive); in [6], 0.677 (inactive); in assay [7], 0.278. The figures for the z-score in assay [8], in assay [9] and in [10] were 1.04 (inactive), -1.11 (inactive) and 0.959, respectively. In assay [2], this molecule registered a composite z-score of 0.498.
`COc1ccc([Si](C)(C)[C@H]2[C@H](CC(=O)N3Cc4ccccc4C[C@H]3CO)O[C@@]3(C(=O)N(Cc4ccc(N5CCC5=O)cc4)c4ccccc43)[C@@H]2C)cc1`: the z-score in assay [1] was 0.97 (inactive); in assay [3] it was 6.86 (inactive); in assay [4], 1.45 (inactive); in assay [5], 1.46 (inactive); in assay [6], 1.11 (inactive); in assay [7] it was 0.414. Moreover, the z-score in assay [8] is -0.241 (inactive); in [9], 0.465 (inactive); in [10] it was -1.64. The molecule further came in with a composite z-score in [2] of 0.874.
Regarding `COc1ccc(C(O)C2C=CC3C(=O)N(c4ccccc4)C(=O)C3N2Nc2ccccc2F)cc1OCc1ccccc1` (stereo not given), the z-score in assay [1] is -1 (inactive); in assay [3], 9.5 (active); in assay [4] it was 2.5 (inactive); in assay [5], 0.361 (inactive); in [6] it was 1.17 (inactive); in assay [7], -1.12. In addition, the z-score in assay [8] is -1.18 (inactive); in [9], -2.79 (inactive); in [10], -1.17. In assay [2], this molecule registered a composite z-score of 0.5.
Turning to `CCCCCN1CC=CC23O[C@@H]4/C=C\CCCOC(=O)C4[C@H]2C(=O)N(C(CO)C(C)C)[C@@H]3C1=O` (stereo not given in full), the z-score is 1.52 (inactive) in [1]; 0.724 (inactive) in assay [3]; 0.264 (inactive) in [4]; 0.29 (inactive) in assay [5]; 0.0866 (inactive) in assay [6]; 0.0595 in assay [7]. Moreover, the values for the z-score in assay [8], in [9] and in assay [10] were 1.59 (inactive), 0.481 (inactive) and 2.17, respectively. Also, in assay [2], the composite z-score was -0.113.
In the case of `C=CCNC(=O)[C@H]1[C@@H]2C(=O)O[C@@H](c3ccccc3)[C@@H](c3ccccc3)N2[C@@H](c2ccc(OCCO)cc2)[C@]12C(=O)Nc1ccc(C#CC3=CCCCC3)cc12`, the z-score in assay [1] was 0.951 (inactive); in [3], 2.36 (inactive); in assay [4], 1.66 (inactive); in assay [5], -1.04 (inactive); in assay [6] it was 1.4 (inactive); in assay [7], -0.571. Further, the z-score in [8] is 1.24 (inactive); in assay [9] it was -1.05 (inactive); in [10] it was 1.02. The molecule further registered a composite z-score in assay [2] of -0.101.
Take `[N-]=[N+]=NCc1ccccc1[C@@H]1OC(c2ccc(OCCCO)cc2)=N[C@]1(CCS(=O)(=O)c1ccccc1)C(=O)NCc1ccccc1`: the z-score was -0.665 (inactive) in [1]; 16.4 (active) in assay [3]; 2.27 (inactive) in assay [4]; 1.75 (inactive) in assay [5]; 0.814 (inactive) in assay [6]; -0.0212 in [7]. Besides, the z-score is -1.04 (inactive) in assay [8], 0.0609 (inactive) in [9] and -0.898 in [10]. In assay [2], this molecule displayed a composite z-score of 1.43.
Turning to `COc1cc(CO)cc(I)c1O[C@H]1C=C(C(=O)NCCO)C[C@@H](N(CCN2CCOCC2)C(=O)C2CCOC2)[C@@H]1O` (stereo not given in full), the z-score in [1] is 3.66 (inactive); in assay [3], 8.79 (active); in [4], 1.59 (inactive); in [5] it was 1.89 (inactive); in [6], 0.427 (inactive); in assay [7], 0.432. The results for the z-score in [8], in assay [9] and in assay [10] were -0.568 (inactive), 1.29 (inactive) and 0.233, respectively. Moreover, the composite z-score in assay [2] is -0.319.
As to `COc1ccc([C@H]2OC[C@@H]3CC4(CC=CC4)C(=O)N32)cc1`, the z-score is -0.56 (inactive) in [1]; 0.486 (inactive) in assay [3]; 0.477 (inactive) in assay [4]; -0.51 (inactive) in [5]; 0.136 (inactive) in assay [6]; -0.516 in [7]. For the same molecule, the results for the z-score in [8], in [9] and in assay [10] were 0.777 (inactive), 0.674 (inactive) and 0.291, respectively. This molecule also came in with a composite z-score in assay [2] of 0.0406.
Regarding `O=C(NCc1ccc(F)cc1)[C@H]1C[C@H]2C(=O)N[C@@H](Cc3ccccc3)C(=O)N2[C@H]1c1ccc(O)cc1`, the z-score was 0.132 (inactive) in [1]; 2.64 (inactive) in assay [3]; 0.591 (inactive) in assay [4]; -1.55 (inactive) in [5]; 0.498 (inactive) in assay [6]; -0.0688 in assay [7]. Moreover, the z-score in assay [8] is 0.171 (inactive); in [9], 0.301 (inactive); in [10], 0.965. This molecule also registered a composite z-score in assay [2] of -0.0601.
As for `O=C1OCCC/C=C\[C@H]2OC34C=CCN(CCN5CCOCC5)C(=O)[C@H]3N(CCCO)C(=O)[C@@H]4C12` (stereo not given in full), the z-score in [1] was -0.478 (inactive); in assay [3] it was 2.38 (inactive); in [4], 0.351 (inactive); in [5], -0.893 (inactive); in [6], -0.352 (inactive); in assay [7], -0.181. Also, the results for the z-score in assay [8], in assay [9] and in [10] were 1.18 (inactive), 0.481 (inactive) and 2.27, respectively. Also, in [2], the composite z-score is -0.284.
